Data published in the supplement of paper PMC6555819.

Assays:
Test in all cases: PBM binding z-score (relative to random genomic background probes); higher = stronger binding; sequences stand for … in GC…GCGATTGACAGCGTAGAATGAAGG
[1] = tested on: RARb homodimer (NR concentration 270 nM)
Procedure, shortened: (§1)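 Binding z-scores take random background probes as their reference. They come from custom Agilent 4×180K protein-binding microarrays incubated 1 h with ligand-free nuclear receptor dimers, with antibodies against each partner (one per run) detecting binding. Scanned fluorescence was regression-normalized.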

[2] = tested on: RARg:RXRa (NR concentration 270 nM, RXRa partner concentration 90 nM)
Procedure, shortened: as §1

[3] = tested on: RARg homodimer (NR concentration 270 nM)
Procedure, shortened: as §1

[4] = tested on: RXRa DBDmut IVT, anti-RXR (DBD mutation: RXRa K156A/R161A, NR concentration 90 nM)
Procedure, shortened: as §1

[5] = tested on: RXRa homodimer (NR concentration 180 nM)
Procedure, shortened: as §1

[6] = tested on: THRa:RXRa (NR concentration 90 nM, RXRa partner concentration 90 nM)
Procedure, shortened: as §1

[7] = tested on: THRa homodimer (NR concentration 90 nM)
Procedure, shortened: as §1

[8] = tested on: VDR homodimer (NR concentration 270 nM)
Procedure, shortened: as §1

TCATATAGGTAAATGATAGGTGAAAGTCCGATCT
PBM binding z-score [1]: 0.731 | PBM binding z-score [2]: 0.906 | PBM binding z-score [3]: 0.775 | PBM binding z-score [4]: 1.92 | PBM binding z-score [5]: 1.15 | PBM binding z-score [6]: 0.682 | PBM binding z-score [7]: 0.132 | PBM binding z-score [8]: 0.346

CAAACTAGGACAAAGGTCAAAGTCGAGCCAACCA
PBM binding z-score [1]: 4.67 | PBM binding z-score [2]: 6.7 | PBM binding z-score [3]: 5.88 | PBM binding z-score [4]: 2.3 | PBM binding z-score [5]: 7.22 | PBM binding z-score [6]: 4.13 | PBM binding z-score [7]: 1.18 | PBM binding z-score [8]: 2.51

CAAACTAGGTCAAGGTCAAAGACGGTTTGTGCCA
PBM binding z-score [1]: 5.1 | PBM binding z-score [2]: 5.82 | PBM binding z-score [3]: 6.9 | PBM binding z-score [4]: 3.16 | PBM binding z-score [5]: 5.06 | PBM binding z-score [6]: 4.34 | PBM binding z-score [7]: 3.55 | PBM binding z-score [8]: 4.1

CCTTTCGGGTCACGAGGTTATAGCACGACGAGCG
PBM binding z-score [1]: 4.31 | PBM binding z-score [2]: 6.29 | PBM binding z-score [3]: 5.8 | PBM binding z-score [4]: 2.08 | PBM binding z-score [5]: 7.39 | PBM binding z-score [6]: 4.52 | PBM binding z-score [7]: 3.83 | PBM binding z-score [8]: 2.77

TAGCCTAGGTCATTGCGCCAGTATAGTACGCATC
PBM binding z-score [1]: 2.53 | PBM binding z-score [2]: 3.8 | PBM binding z-score [3]: 3.99 | PBM binding z-score [4]: 1.74 | PBM binding z-score [5]: 3 | PBM binding z-score [6]: 2.8 | PBM binding z-score [7]: 1.07 | PBM binding z-score [8]: 1.54

GCGACTGGGGCAACGCAGGTTACCATAAGGTTGG
PBM binding z-score [1]: 1.32 | PBM binding z-score [2]: 0.851 | PBM binding z-score [3]: 0.785 | PBM binding z-score [4]: -0.722 | PBM binding z-score [5]: 0.638 | PBM binding z-score [6]: 2.88 | PBM binding z-score [7]: 0.105 | PBM binding z-score [8]: -0.176

TCTAGCAGGCCAGAGGGTAACTCAAGAGGTACGG
PBM binding z-score [1]: 0.228 | PBM binding z-score [2]: 0.127 | PBM binding z-score [3]: 0.174 | PBM binding z-score [4]: -0.0485 | PBM binding z-score [5]: 0.497 | PBM binding z-score [6]: -0.104 | PBM binding z-score [7]: -0.765 | PBM binding z-score [8]: -0.49

TCATATAGGTAAACAGGTGACAGTCCGTAAGTTA
PBM binding z-score [1]: 0.765 | PBM binding z-score [2]: 0.72 | PBM binding z-score [3]: 0.419 | PBM binding z-score [4]: 1.37 | PBM binding z-score [5]: 1.12 | PBM binding z-score [6]: 0.614 | PBM binding z-score [7]: 0.354 | PBM binding z-score [8]: 0.168

TCGGGTAGGTTACCAATGGGGCATTCAGCTTTCT
PBM binding z-score [1]: 1.04 | PBM binding z-score [2]: 1.63 | PBM binding z-score [3]: 0.754 | PBM binding z-score [4]: 0.101 | PBM binding z-score [5]: 0.683 | PBM binding z-score [6]: 0.482 | PBM binding z-score [7]: 0.377 | PBM binding z-score [8]: 0.0681

TAGCCTAGGTCATTCAGGGGCCAGTAGAGAAAGC
PBM binding z-score [1]: 3.21 | PBM binding z-score [2]: 6.31 | PBM binding z-score [3]: 4.35 | PBM binding z-score [4]: 1.84 | PBM binding z-score [5]: 2.97 | PBM binding z-score [6]: 3.63 | PBM binding z-score [7]: 0.688 | PBM binding z-score [8]: 1.53

TGAATGAGGTTATAAGATCGGGGAACGTTGCAAA
PBM binding z-score [1]: 0.0926 | PBM binding z-score [2]: 1.17 | PBM binding z-score [3]: 0.891 | PBM binding z-score [4]: 0.942 | PBM binding z-score [5]: 1.77 | PBM binding z-score [6]: 1.76 | PBM binding z-score [7]: 0.158 | PBM binding z-score [8]: 0.395

GCTATTAGTAGAAAGGGCAACCGAATGATTCTCG
PBM binding z-score [1]: 1.83 | PBM binding z-score [2]: 0.904 | PBM binding z-score [3]: 1.32 | PBM binding z-score [4]: 0.538 | PBM binding z-score [5]: 0.634 | PBM binding z-score [6]: 0.234 | PBM binding z-score [7]: -0.401 | PBM binding z-score [8]: -0.301

TCTTGTAGATCAAGGAGGTTAAGAAAGCCTGAGT
PBM binding z-score [1]: 0.594 | PBM binding z-score [2]: 0.234 | PBM binding z-score [3]: -0.0688 | PBM binding z-score [4]: 0.581 | PBM binding z-score [5]: 0.685 | PBM binding z-score [6]: 0.835 | PBM binding z-score [7]: -0.069 | PBM binding z-score [8]: 0.29

CCTTACGGGTCACTCCAGGTTATAGTATCGGAGT
PBM binding z-score [1]: 3.16 | PBM binding z-score [2]: 4.38 | PBM binding z-score [3]: 4.25 | PBM binding z-score [4]: 1.55 | PBM binding z-score [5]: 4.67 | PBM binding z-score [6]: 5.23 | PBM binding z-score [7]: 0.63 | PBM binding z-score [8]: 1.7
